Test results reported in the supplement of paper PMC7156485.
± gives the standard deviation of the averaged measurements.

Key:
Settings in all cases: concentration: 10 µM; 24 h
HCC1569 [1] = assay: cell number relative to DMSO (% of DMSO); higher = more cells (less growth inhibition / toxicity)
Method in brief: (§1)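 In 384-well plates holding 800 HCC1569 or TDF cells per well in RPMI with 10% FBS, compounds were tested at 10 µM for 24 h at 37 °C in triplicate. Fixation used 3.7% formaldehyde. Staining used a rabbit anti-H1.0 antibody with an AlexaFluor 647 secondary, plus DAPI. Each value, H1.0 nuclear intensity or cell number, is a median of replicates shown as percent of the plate control, and HCC1569 values were smoothed for positional effects.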

TDF [2] = assay: as above
Method in brief: as §1

TDF [3] = assay: H1.0 immunofluorescence intensity relative to DMSO (% of DMSO); higher = stronger H1.0 induction, active = 120 or more
Method in brief: as §1

HCC1569 [4] = assay: H1.0 immunofluorescence intensity relative to DMSO (% of DMSO); higher = stronger H1.0 induction, active = 140 or more
Method in brief: as §1
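For H1.0 immunofluorescence intensity relative to DMSO in this document: TDF is a line of transformed human dermal fibroblasts of mesenchymal origin.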
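For cell number relative to DMSO in this document: TDF denotes transformed human dermal fibroblasts of mesenchymal origin.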

Row | SMILES | cell number (HCC1569 [1]) | cell number (TDF [2]) | H1.0 immunofluorescence intensity (TDF [3]) | H1.0 immunofluorescence intensity (HCC1569 [4])
1 | OCCOc1ccc(/C(=C(/CCCl)c2ccccc2)c2ccccc2)cc1 [2-{4-[(1Z)-4-chloro-1,2-diphenyl-1-butenyl]phenoxy}ethanol] | 101 | 96.7 | 100 (inactive) | 96.6 (inactive)
2 | CC(C)(Sc1cc(C(C)(C)C)c(O)c(C(C)(C)C)c1)Sc1cc(C(C)(C)C)c(O)c(C(C)(C)C)c1 [Probucol] | 102 | 106 | 91.9 (inactive) | 91.8 (inactive)
3 | COc1ccc(C(=O)NCc2cccnc2)cc1C(=O)NCc1cccnc1 [Picotamide] | 102.3 ± 0.66 | 103 ± 5.2 | 93.6 (inactive) | 103 (inactive)
4 | Nc1ccn(C2OC(CO)C(O)C2(F)F)c(=O)n1 (configuration not stated) [Gemcitabine] | 74.8 | 42.4 | 122 (active) | 96.6 (inactive)
5 | CC(c1cc2ccccc2s1)N(O)C(N)=O (configuration not stated) [Zileuton] | 102 | 98.4 | 94.2 (inactive) | 101 (inactive)
6 | O=C(O)c1cc2cc(F)ccc2[nH]1 [5-Fluoroindole-2-carboxylic acid] | 99.3 | 89 | 102 (inactive) | 98.6 (inactive)
7 | CC(C)CC(NC(=O)C1OC1C(=O)O)C(=O)NCCCCN=C(N)N (configuration not stated) | 99.92 ± 0.64 | 96.3 ± 6.9 | 97.7 (inactive) | 97.3 (inactive)
8 | COc1cc(-c2oc3cc(O)cc(O)c3c(=O)c2OC2OC(CO)C(O)C(O)C2O)ccc1O (configuration not stated) [Isorhamnetine-3-glucoside] | 102 | 98.2 | 97.6 (inactive) | 85.8 (inactive)
9 | CC(=O)NCCc1c[nH]c2ccc(O)cc12 [N-Acetyl-5-hydroxytryptamine] | 101 | 101 | 93.3 (inactive) | 87.2 (inactive)
10 | N[C@@H](Cc1c[nH]c2ccccc12)C(=O)O [L-Tryptophan] | 101 | 103 | 96.6 (inactive) | 108 (inactive)
11 | NCC(O)(CS(=O)(=O)O)c1ccc(Cl)cc1 (configuration not stated) [2-Hydroxysaclofen] | 101 | 94.6 | 97.7 (inactive) | 93.4 (inactive)
12 | Cl.O=C(CCCN1CCC(O)(c2cccc(C(F)(F)F)c2)CC1)c1ccc(F)cc1 [Trifluperidol hydrochloride] | 101 | 111 | 98.4 (inactive) | 105 (inactive)
13 | CCC=CCC=CCC=CCC=CCC=CCCCC(=O)O [Eicosapentaenoic acid] | 106 ± 9.9 | 103.8 ± 0.71 | 103 (inactive) | 99.1 (inactive)
14 | COc1ccccc1OCC(O)CN1CCN(CC(=O)Nc2c(C)cccc2C)CC1.Cl.Cl (configuration not stated) [Ranolazine.2HCl] | 104 | 93.2 | 94.2 (inactive) | 102 (inactive)
15 | NC(N)=Nc1nc(CSCCC(N)=NS(N)(=O)=O)cs1 [Famotidine] | 102 | 102 | 94.4 (inactive) | 89.7 (inactive)
16 | CN(C)c1ccc(O)c2c1CC1CC3C(N(C)C)C(=O)C(C(N)=O)=C(O)C3(O)C(=O)C1=C2O.Cl (configuration not stated) [Minocycline hydrochloride] | 99 | 109 | 99.7 (inactive) | 100 (inactive)
17 | Cc1[nH]c2ccccc2c1C1=C(NCCc2ccc(F)cc2)C(=O)N(C)C1=O | 82.4 | 59 | 137 (active) | 113 (inactive)
18 | c1ccc(-c2[nH]ncc2-c2ccnc3ccccc23)nc1 | 98 | 107 | 94.8 (inactive) | 102 (inactive)
19 | OCC1OC(n2cnc3c(NC4CCCC4)ncnc32)C(O)C1O (configuration not stated) [N6-Cyclopentyladenosine] | 99.8 | 104 | 93.5 (inactive) | 97.7 (inactive)
20 | O=C1CCN(c2ccccc2)N1 [Phenidone] | 106 | 97.6 | 92.2 (inactive) | 98.8 (inactive)
21 | CC(Nc1nc(N2CCCC2)nc2ccccc12)c1ccccc1 (configuration not stated) [N-(1-phenylethyl)-N-[2-(1-pyrrolidinyl)-4-quinazolinyl]amine] | 83.8 | 75.1 | 123 (active) | 120 (inactive)
22 | Cc1cnc(NC(=O)C2=C([O-])c3ccccc3S(=O)(=O)N2C)s1.[Na+] [Meloxicam sodium] | 102 | 115 | 91.1 (inactive) | 97.1 (inactive)
23 | CNC(CC(C)C)C(=O)NC1C(=O)NC(CC(N)=O)C(=O)NC2C(=O)NC3C(=O)NC(C(=O)NC(C(=O)O)c4cc(O)cc(O)c4-c4cc3ccc4O)C(O)c3ccc(c(Cl)c3)Oc3cc2cc(c3OC2OC(CO)C(O)C(O)C2OC2CC(C)(N)C(O)C(C)O2)Oc2ccc(cc2Cl)C1O.Cl (configuration not stated) [Vancomycin hydrochloride from Streptomyces orientalis] | 99.6 | 108 | 90.4 (inactive) | 101 (inactive)
